# About 530 (24%) of roughly 2,200 compounds were called active.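 How the source made its calls: active means inhibition above a set limit at one or more concentrations of the dose series; inactive means inhibition under that limit at every dose.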 The list is a sample of the results. Results with a measured potency or affinity are listed apart.
# Experiment: nmpC-GFP reporter counter-screen in S. Typhimurium, dose response, counter-screen for PhoP regulon inhibitor project, Salmonella Typhimurium, GFP fluorescence (AID 2401);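 further: S. typhimurium with Mg-insensitive nmpC-GFP reporter grown at 10 µM Mg2+; drop in reporter fluorescence reflects general culture growth inhibition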
# Conditions: 4 h; series mostly up to 150 µM; inhibition: at the top concentration
row,Structure (SMILES),inhibition
1,Cc1[nH]n(-c2ncc(-c3ccc(Cl)cc3)s2)c(=O)c1C(c1ccc(Cl)cc1)C(C#N)C#N (stereo not drawn),15.4% (inactive)
2,CCN(C(C)=O)c1nc(CSc2nnc(NC(C)C)s2)cs1,-24.8% (inactive)
3,c1ccc2[nH]c(CSc3nccs3)nc2c1,-13.7% (inactive)
4,Cc1ccccc1OCC(=O)N/N=C/c1ccco1,-2.6% (inactive)
5,S=c1[nH]nc(Cc2cccc3ccccc23)o1,-10.8% (inactive)
6,CC(=O)c1cccc(NC(=O)NCc2ccco2)c1,-14% (inactive)
7,Cc1ccc(NC(=O)c2cc(S(=O)(=O)N3CCC4(CC3)OCCO4)ccc2F)cc1,-20.2% (inactive)
8,O=C(c1cn(-c2ccccc2)nc1-c1cccnc1)N1CCCCC1,-2.75% (inactive)
9,CC(=O)N1CCC(N(CCN2CCOCC2)C(=S)Nc2cccc(C)c2C)CC1,-9.15% (inactive)
10,Cc1c(Cl)cccc1NC(=O)CSCC(N)=O,-19.7% (inactive)
11,CC(=O)Oc1c2occc2cc2ccc(=O)oc12,36.6% (inactive)
12,COc1cc(C2Nc3cccc4cccc(c34)N2)cc(OC)c1OC(C)=O,13% (inactive)
13,Cc1ccc2c(c1)cc(CN(Cc1ccc3c(c1)OCO3)C(=O)c1cnccn1)c1nnnn12,-12.1% (inactive)
14,CSc1ccc(C(=O)/C=C/c2ccc(N)cc2)cc1,2.91% (inactive)
15,Cc1cccc(NC(=O)c2cc(N3C(=O)CCC3=O)ccc2Cl)n1,-12.3% (inactive)
16,O=C(CSc1nc2ccccc2s1)Nc1ccc(N2CCOCC2)c(Cl)c1,32.1% (inactive)
17,Cc1ccc([N+](=O)[O-])cc1NC(=S)NC(=O)C(C)(C)C,-25.1% (inactive)
18,CN(CCO)c1cc(Sc2nc3ccccc3s2)c2nonc2c1[N+](=O)[O-],2.98% (inactive)
19,O=C(CSCc1ccccc1)N/N=C/c1ccccc1OCc1ccccc1,-9.85% (inactive)
20,Cc1ccccc1-n1c(C)cc(/C=N/Nc2ccc([N+](=O)[O-])cn2)c1C,-15.1% (inactive)
21,O=C(CSc1n[nH]c(=O)[nH]c1=O)N/N=C/c1ccccc1,-7.03% (inactive)
22,Cc1cc([N+](=O)[O-])ccc1NC(=O)Cc1ccc(F)cc1,-6.18% (inactive)

row,Structure (SMILES),inhibition
1,COc1ccc(-n2ncc(S(=O)(=O)c3ccccc3)c2-c2ccc(Cl)cc2)cc1,-11.5% (inactive)
2,COc1ccc(Cl)cc1C(=O)Nc1ccc(NC(=O)c2ccco2)cc1,-4.5% (inactive)
3,O=C(Nc1cccc(Cl)c1)C1C2CCC3C(CCC21)C3(Cl)Cl (stereo not drawn),-13.9% (inactive)
4,COc1cccc(-n2c(N)c(C(=O)Nc3c(C)n(C)n(-c4ccccc4)c3=O)c3nc4ccccc4nc32)c1,-17.2% (inactive)
5,COc1ccc(N2C(=O)CC(Sc3nc(C)c4c(n3)CCCC4)C2=O)cc1 (stereo not drawn),-8% (inactive)
6,COc1ccc(-c2cnn3c(N)c(S(=O)(=O)C(C)(C)C)cnc23)cc1,-1.79% (inactive)
7,Cc1ccc2nc(NNC(=O)c3ccc(S(=O)(=O)N4CCc5ccccc5C4)cc3)sc2c1,17.9% (inactive)
8,O=C(/C=C/c1ccc2c(c1)OCO2)N1CCN(c2ccccc2F)CC1,-20.9% (inactive)
9,COc1ccc(C(C)C)cc1S(=O)(=O)Nc1ccc(Cl)cn1,-19.4% (inactive)
10,O=C(Nc1cnc2ccccc2c1)N1CCOCC1,-17.8% (inactive)
11,CN(C)S(=O)(=O)Nc1ccc(C(=O)O)cc1,-28.6% (inactive)
12,c1ccc2c(C3=NNC(=NC4CCCCC4)SC3)c[nH]c2c1,11.5% (inactive)
13,O=C(CSc1nc2ccccc2o1)Nc1ccc(N2CCOCC2)cc1,1.64% (inactive)
14,CNc1nnc(-c2cccc(N(C)C)c2)s1,-16% (inactive)
15,O=S(=O)(c1ccccc1)N(CC(O)Cn1c2ccccc2c2ccccc21)c1ccccc1 (stereo not drawn),-17.4% (inactive)
16,CCCn1c(NCCO)nc2ccccc21,-16% (inactive)
17,COC(=O)C(CCSC)NC(=O)c1cccc([N+](=O)[O-])c1 (stereo not drawn),-14.9% (inactive)
18,Cc1ccc(CNC(=O)C2CCCN(S(=O)(=O)c3c(C)noc3C)C2)cc1 (stereo not drawn),-21.2% (inactive)
19,Cn1cccc1C(=O)OCc1csc(-c2ccccc2)n1,-2.51% (inactive)
20,Nc1ccc(C(=O)OCc2nc3ccccc3[nH]2)cc1,33.1% (inactive)
21,Cc1ccc(C)n1-c1cc([N+](=O)[O-])ccc1-n1ccnc1,-23.2% (inactive)
22,Cc1cc(-c2csc(NC(=O)c3ccccc3C(F)(F)F)n2)c(C)n1Cc1ccccc1,-0.27% (inactive)

row,Structure (SMILES),inhibition
1,Cc1nc(NCc2ccc3c(c2)OCO3)c2oc3ccccc3c2n1,6.07% (inactive)
2,Cc1scc(C(=O)O)c1-c1c(C(=O)O)csc1C,-32.6% (inactive)
3,O=[N+]([O-])c1ccccc1/C=N/N1CCN(c2ccncc2S(=O)(=O)N2CCCCC2)CC1,-22.1% (inactive)
4,CCOc1ccc(C(=O)NC(=S)Nc2ccc(N3CCCCC3)cc2)cc1[N+](=O)[O-],-0.74% (inactive)
5,CCOc1ccc(C(=O)Nc2ccccc2CC)cc1[N+](=O)[O-],-8.16% (inactive)
6,CCOc1ccc(CSC(=N)N)cc1[N+](=O)[O-],-21.6% (inactive)
7,COc1nc(-c2ccccc2)ccc1-c1noc(C)n1,-9.18% (inactive)
8,CCCc1cc(N2CCN(c3ccccn3)CC2)n2nc(C)c(-c3ccccc3)c2n1,-31% (inactive)
9,CCc1ccc(CNc2ccc(O)cc2)cc1,38.4% (inactive)
10,Nc1nc(N)nc(-c2ccccc2)n1,-20.8% (inactive)
11,CCn1c2ccccc2c2nnc(SCC(=O)Nc3ccc4c(c3)OCO4)nc21,-30.2% (inactive)
12,CCn1c2ccccc2c2cc(NC(=O)COc3ccccc3)ccc21,-22.1% (inactive)
13,CCn1cc(C(=O)O)c(=O)c2cnc(N3CCN(C(=S)NC(=O)c4ccc(Cl)cc4)CC3)nc21,-30.3% (inactive)
14,CCn1cc(C(=O)OCC(=O)Nc2ccc(S(=O)(=O)N3CCCC3)cc2)c(=O)c2ccc(C)nc21,-28.5% (inactive)
15,Cc1ccc(NC(=O)C(=O)NCCOc2ccccc2Cl)cc1,-9.68% (inactive)
16,O=C1CC(c2ccccc2)n2nc(NC(=O)c3ccccc3)nc2N1 (stereo not drawn),-8.71% (inactive)
17,Cc1ccccc1NC(=O)c1ccc(-n2cncn2)nc1,-18% (inactive)
18,Nc1cc(N)nc(SCC(=O)Nc2ccc3c(c2)OCCCO3)n1,-0.22% (inactive)
19,Cc1nn(-c2ccc(Cl)cc2)c2[nH]c(=O)c(CNCc3ccc4c(c3)OCO4)cc12,-41.1% (inactive)
20,CCCSc1nc(N2CCCC2)c2c(c1C#N)CC(C)(C)OC2,-15.5% (inactive)
21,O=C(CCn1nnc(-c2cccs2)n1)NCc1ccccc1Cl,-5.72% (inactive)
22,Nc1scc(-c2ccncc2)c1Cl,10% (inactive)

row,Structure (SMILES),inhibition
1,CN(C)c1ccnc(-n2cccc2/C=N/OCc2ccccc2)c1C#N,-32% (inactive)
2,CCOC(=O)N1CCN(C(=O)c2cn(CC(C)C)c(=O)c3c2c2ccccc2n3C)CC1,-23.4% (inactive)
3,CCOC(=O)c1cn(CC)c2cc(N3CCOCC3)c(F)cc2c1=O,10.1% (inactive)
4,Cc1cc(C)c2nc(NNC(=O)c3ccc(S(=O)(=O)N4CCc5ccccc5C4)cc3)sc2c1,20.7% (inactive)
5,Cc1ccc2nc(SCCCCOc3ccccc3)[nH]c2c1,-9.29% (inactive)
6,CN(c1ccccc1)S(=O)(=O)c1cc(C(=O)Nc2nc3ccccc3[nH]2)ccc1Cl,19.4% (inactive)
7,O=C(CSc1nnnn1-c1ccccc1)CC(=O)Nc1ccc(Cl)cc1,14.4% (inactive)
8,Cc1cccc(C(=O)NC(=S)Nc2ccc(N3CCOCC3)cc2)c1,0.18% (inactive)
9,CCOC(=O)CSc1n[nH]c(NC(=O)c2cccc(C)c2)n1,5.34% (inactive)
10,CCn1cc(C(=O)O)c(=O)c2cc(F)c(N3CCN(C(=S)NC(=O)c4ccccc4Cl)CC3)cc21,10.2% (inactive)
11,CCCS(=O)(=O)N1CCCC(C(=O)N2CCN(c3ccccn3)CC2)C1 (stereo not drawn),-39.9% (inactive)
12,COc1cc(NC(=O)CSc2nnnn2Cc2ccc3c(c2)OCO3)cc(OC)c1,-22% (inactive)
13,Cc1cccc(-n2ncc3c(NCc4ccc5c(c4)OCO5)ncnc32)c1,-0.19% (inactive)
14,O=C1Nc2ccccc2C(O)(C(=O)N2CCCCC2)N1c1ccccc1 (stereo not drawn),6.65% (inactive)
15,Cc1cccnc1N(C(=O)Nc1ccccc1)C1=NCC(C)(C)S1,-9.61% (inactive)
16,Cc1nn(-c2ncc(C(F)(F)F)cc2Cl)c(=O)n1-c1cccc(Cl)c1,-28.3% (inactive)
17,CCCc1ccc(C(=O)CCC(=O)O)cc1,8.77% (inactive)
18,COc1ccc(OC)c(C(C(=O)NCc2ccco2)N(C(=O)Cn2nnc3ccccc32)C(C)C)c1 (stereo not drawn),0.89% (inactive)
19,COc1ccc(C2C=C(c3ccc(Cl)cc3)Nc3nc(NC(C)=O)nn32)cc1 (stereo not drawn),-22.6% (inactive)
20,C=CCn1c(C)cc(C(=O)CSc2nc(N)cc(N)n2)c1C,5.49% (inactive)
21,Cc1ccc(C(C(=O)NCc2ccco2)N(CCc2ccccc2)C(=O)Cn2nnc3ccccc32)o1 (stereo not drawn),7.54% (inactive)
22,CCCOc1ccc(C(=O)CCC(=O)OCC(=O)N2CC(=O)Nc3ccccc32)cc1,2.02% (inactive)

row,Structure (SMILES),inhibition
1,CCCOc1ccc(C(=O)N2CCCC2C(=O)O)cc1 (stereo not drawn),20.2% (inactive)
2,CCn1cc(C(=O)O)c(=O)c2cc(F)c(N3CCN(S(=O)(=O)c4ccc(NC(C)=O)cc4)CC3)cc21,26.4% (inactive)
3,O=C(CN1CCC(NC(=O)c2cccc(F)c2)CC1)NCc1ccccc1F,-33.2% (inactive)
4,COc1cccc(C2C3=C(Nc4[nH]n(-c5ccccc5)c(=O)c42)c2ccccc2C3=O)c1 (stereo not drawn),14.4% (inactive)
5,COC(=O)c1sc2ccccc2c1-n1cccc1C(=O)C(=O)Nc1ccc(Cl)cc1,10.6% (inactive)
6,COc1cccc(-n2c(SCC(=O)Nc3ccc4c(c3)CCC4)nc3ccccc3c2=O)c1,-5.47% (inactive)
7,CCOC(=O)C(NC(=O)c1cccc(Cl)c1)(OCc1ccccc1)C(F)(F)F (stereo not drawn),-24.6% (inactive)
8,COc1ccccc1CC1(C)NC(=O)N(CC(=O)N2CC(C)OC(C)C2)C1=O (stereo not drawn),-10.6% (inactive)
9,Cn1c(NCc2cccs2)nc2ccccc21,-7.22% (inactive)
10,COc1ccc(OC)c(S(=O)(=O)N(C)CC(=O)N2CCc3ccccc3C2)c1,-5.92% (inactive)
11,CCCC(=O)c1c[nH]c(C(=O)NCCCN2CCOCC2)c1,0.18% (inactive)
12,O=S(=O)(Nc1ccc2ccccc2c1)c1ccccc1,-2.94% (inactive)
13,COc1ccc(N2CCN(C(=O)Nc3ccc(S(=O)(=O)N(C)C)cc3)CC2)cc1,7.43% (inactive)
14,CCc1nc2ccccc2c2nc3ccccc3n12,-30% (inactive)
15,COC(=O)c1ccc2c(=O)n(CCN3CCOCC3)c(SCC(=O)C(C)(C)C)nc2c1,-19.7% (inactive)
16,COC(=O)C1C(=O)C=C(N2CCOCC2)CC1(C)C (stereo not drawn),-12.9% (inactive)
17,CN(C)C(=O)c1cn(N(C)c2ncc(C(F)(F)F)cc2Cl)c(=O)c2ccccc12,-20.6% (inactive)
18,Cc1nc2ccccc2n1CC(=O)NCc1ccccc1,-22% (inactive)
19,CCOc1ccc(N/C=C/C(=O)c2ccc(OC)cc2)c([N+](=O)[O-])c1,-5.92% (inactive)
20,O=C(/C=C/c1ccco1)NC(=S)Nc1ccc(N2CCCC2)cc1,24.7% (inactive)

# — PubChem BioAssay AID2401 (Southern Research Specialized Biocontainment Screening …, 2010)
